Experiment [1] can be described thus: Validation screen for small molecules that induce DNA re-replication in MCF 10A normal breast cells (AID 463097). Note: 0% is about no effect; nearly all actives have a fitted effect of over 60% in size. Put shortly: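 DNA re-replication was detected as a rise in nuclei with elevated Hoechst fluorescence after a 48 hr compound exposure of MCF 10A cells at 37 C.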
Experiment [2] concerns the target Rap guanine nucleotide exchange factor 3 (Homo sapiens) (UniProt O95398). Put plainly: Confirmatory qHTS for antagonist of cAMP-regulated guanine nucleotide exchange factor 3 (EPAC1) (AID 1645880).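 Note: plate controls were DMSO only for no effect and full effect of the ATA control for full effect; nearly all actives have a fitted effect of over 55% in size.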 The procedure, abridged: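 Nucleotide exchange uses 100 nM EPAC1, 250 nM RAP1B-BODIPY-GDP and 50 uM GDP, with compounds in a concentration-titration series. After 5 min at room temperature, fluorescence (480 nm ex/540 nm em) is read every 5 min for 30 min. Data are normalized to control ATA and DMSO.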

Experiment [3] shares this target. Put plainly: Counterscreen qHTS for antagonist of cAMP-regulated guanine nucleotide exchange factor 3 (EPAC1) (AID 1645888).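 Note: fluorescence loss as bound BODIPY-GDP is released from Rap1B; % of control where 0% means no effect.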 The procedure, abridged:
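Measured: fluorescence of BODIPY-GDP bound to Rap1B, which falls as exchange proceeds. Conditions include 50 uM competing GDP, 5 and 30 min reads, and a later cAMP challenge for antagonist detection.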
(The purpose of a counterscreen is to sort out artefacts and off-target activity.)

The target in experiment [4] is Nuclear receptor subfamily 1 group I member 3 (Homo sapiens) (UniProt Q14994). The experiment can be described thus: Primary qHTS for antagonist of constitutive androstane receptor (CAR) against the NCATS DSHEA and TCM libraries (AID 1794836). Note: series mostly up to about 40 µM. Put shortly: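 HepG2 cells stably carrying hCAR and a CYP2B6 luciferase reporter (2,500 cells/well) attached for 5 h, then received compounds with 48 uM CITCO for 24 h at 37C. ONE-Glo luminescence read antagonism; CellTiter-Fluor (405/540 nm) gave viability.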
In general terms: Quantitative high-throughput screening tests each substance at several concentrations.

The nature of experiment [5]: Viability counterscreen for antagonist of constitutive androstane receptor (CAR) against the NCATS DSHEA and TCM libraries (AID 1794837).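 Note: compound exposure lasted 24 h before viability reading; 0% is about no effect.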 Put shortly:
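Fluorescence from CellTiter-Fluor reports live-cell protease activity in HepG2-CYP2B6-hCAR cells treated for 24 h with substances alongside 48 uM CITCO.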

Experiment [6] is described as follows: Viability counterscreen for agonist of constitutive androstane receptor (CAR) against the NCATS DSHEA and TCM libraries (AID 1794838).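 Note: HepG2 cells with CYP2B6 reporter and hCAR plus 0.75 µM PK11195 antagonist; 0% is about no effect.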 Put shortly:
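In agonist mode, PK11195 is added at 0.75 uM final to HepG2-CYP2B6-hCAR cells dosed with test substances. Cultures incubate 24 h at 37C before a protease-based fluorogenic viability readout.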

Experiment [7] in a line: HepG2 viability counterscreen (readout 2: ATP content) against the NCATS DSHEA and TCM libraries (AID 1794840).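 Note: HepG2 cells exposed to substances for about 24 h; 0% is about no effect.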 The procedure, abridged:
(§1)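 Cytotoxicity was assessed in HepG2 cells plated at 1,000 cells/well and exposed for about 24 hours to a concentration series. Protease activity and ATP content were measured sequentially in each well.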

Experiment [8] in a line: HepG2 viability counterscreen (readout 1: protease activity) against the NCATS DSHEA and TCM libraries (AID 1794841).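 Note: cells exposed to compounds for about 24 h before the protease read; 0% is about no effect.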 The procedure, abridged:
as §1

Experiment [9] addresses Cytochrome P450 2D6 (Homo sapiens) (UniProt P10635). The experiment can be described thus: qHTS for inhibitors of CYP2D6 against the NCATS DSHEA and TCM libraries (AID 1919972). Note: potency is the fitted concentration of half-maximal effect. Put shortly:
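Luminescent P450-Glo read-out of CYP2D6 turnover of a luciferin substrate after NADPH-driven reaction of 30-45 min at room temperature. Compounds were first preincubated 15 min with enzyme at titrated concentrations; quinidine was the intraplate control.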

In experiment [10] the target is Cytochrome P450 2C9 (Homo sapiens) (UniProt P11712). The experiment can be described thus: qHTS for inhibitors of CYP2C9 against the NCATS DSHEA and TCM libraries (AID 1919973).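 For activity change, negative = inhibition: luminogenic pro-luciferin CYP2C9 substrate turned into luciferin with NADPH regeneration; series mostly up to about 34 µM; % is set by controls: 0 for no effect and ±100 for the full control effect.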 Note: potency is the fitted concentration of half-maximal effect. Put shortly: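 Read-out is luminescence after P450-Glo detection (30 min, RT). Before that: 15 min compound–enzyme preincubation, then 30-45 min reaction with 1x NADPH regeneration solution, substrate concentration isoform-specific.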

A short description of experiment [11]: KB-3-1 P-gp reporter qHTS against the NCATS DSHEA and TCM libraries (AID 1919975). Note: 0% is about no effect. The procedure, abridged: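 72 h exposure of KB-3-1 cells (DMEM, 10% FBS) to DSHEA/TCM samples, concentration-response; cell viability measured as CellTiter-Glo luminescence after 30 min at room temperature.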
Experiment [12] is described as follows: KB-8-5-11 P-gp reporter qHTS against the NCATS DSHEA and TCM libraries (AID 1919977). Note: 0% is about no effect. The procedure, abridged:
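Cells were seeded, allowed ~4 h to attach, dosed by pin tool (substance titrations), incubated ~72 h at 37C, then lysed with CellTiter-Glo for 30 min at room temperature before luminescence reading.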

Experiment [13] can be described thus: qHTS Counterscreen for compound interference against the NCATS DSHEA and TCM libraries (AID 1919978). Note: % of control where 0% means no effect. To be noted: firefly luciferase detection reagent interference, luminescence. The procedure, abridged: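 Read-out is luminescence after 30 min at RT with luciferin detection reagent. Before that, compounds (19.5 nM to 39.8 uM final) sat 15 min at RT with 1 uM D-luciferin or 100 mM potassium phosphate buffer. PTC124 served as intraplate control.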

Experiment [14] can be described thus: Dual reporter qHTS for agonist of Pregnane X Receptor (hPXR) against the NCATS DSHEA and TCM libraries: Fluorescence readout (AID 1920058). Note: 0% is about no effect. Put shortly:
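HepG2 hPXR-Luc, 2000 cells/well, 5 h attach; cpds ~24 h, 37 °C/5% CO2; CellTiter-Fluor 1 h; fluor. Ex/Em 405/540 nm = viability.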

Experiment [15] concerns the target Nuclear receptor subfamily 1 group I member 2 (Homo sapiens) (UniProt O75469). The experiment can be described thus: Dual reporter qHTS for antagonist of Pregnane X Receptor (hPXR) against the NCATS DSHEA and TCM libraries: Luminescence Readout (AID 1920060). Note: 0% is about no effect. Put shortly:
(§2)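 Rifampicin-stimulated (2 uM final) hPXR-luciferase HepG2 cells were treated for 24 h with DSNP/TCM substances. Viability came from CellTiter-Fluor fluorescence, reporter activity from ONE-Glo luminescence.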

Experiment [16] in a line: Dual reporter qHTS for antagonist of Pregnane X Receptor (hPXR) against the NCATS DSHEA and TCM libraries: Fluorescence Readout (AID 1920061). Note: 0% is about no effect. The procedure, abridged: as §2
Experiment [17] concerns the target Androgen receptor (Homo sapiens) (UniProt P10275). Put plainly: qHTS assay for small molecule agonists of androgen receptor signaling (AID 588515; active = well fitted curve in the direction sought with a large enough effect in the signal ratio, with a control signal flat; the % refers to the signal ratio; note: % is set by controls: 0 for no effect and ±100 for the full control effect). The following applies: AR-UAS-bla HEK293, beta-lactamase ratio, agonist 16 h; stronger effect = higher value. The procedure, abridged: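 EC50 and efficacy came from Hill fits of titrations (up to 92 uM) normalized to 30 nM R1881 as 100% and DMSO as 0%. Compound exposure was 16 h at 37 C on AR-UAS-bla HEK293 cells, with a 405/460/530 nm CCF4 fluorescence read.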

For experiment [18] the target is unchanged. The experiment can be described thus: qHTS assay for small molecule antagonists of androgen receptor signaling (AID 588516; active = well fitted curve in the direction sought with a large enough effect in the signal ratio, with a control signal flat, not every such curve was filed as active; the % refers to the signal ratio; note: potency is the fitted concentration of half-maximal effect; for activity change, negative = inhibition: % is set by controls: 0 for no effect and ±100 for the full control effect). The procedure, abridged: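 Antagonist-mode qHTS: inhibition of R1881 (10 nM)-driven beta-lactamase expression in GripTite HEK 293 cells is measured after 16 h; values are Hill-derived IC50s normalized between R1881 and DMSO wells.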

Experiment [19] in a line: qHTS Assay for Identification of Small Molecule Agonists for Hypoxia Response Element Signaling Pathway (AID 914; active = well fitted activation curve with a large enough effect in the signal ratio, with a control signal flat, not every such curve was filed as active; the % refers to the signal ratio; note: % of control where 0% means no effect). The following applies: ME-180 (cervical carcinoma) HRE-bla reporter, beta-lactamase ratio, CoCl2, 17 h; activation: stronger effect = higher value. Put shortly:
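ME-180 cells carrying an HRE-driven beta-lactamase reporter were treated with compounds in a titration series plus an EC50 level of CoCl2 for 17 h at 37 degrees Celsius; CCF4 readout as the 460nm/530nm ratio gave AC50 values.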

Experiment [20] in a line: S16 Schwann cell viability assay (CellTiter-Glo assay) (AID 624031).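 Note: cellular ATP luminescence as a viability measure; series mostly up to about 58 µM; plate controls were DMSO-treated cells for no effect and cell-free wells for full effect; nearly all actives have a fitted effect of over 70% in size.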 The procedure, abridged:
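Native S16 rat Schwann cells in DMEM/10% FBS without phenol red were incubated overnight, then exposed to compounds for 24 h at 37 °C/5% CO2. Viability was read as ATP luminescence (CellTiter-Glo), normalized to no-cell wells and DMSO (0%).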
On the technique in general: Cellular ATP, detected with luciferase, serves as a proxy for viable cell number.

“And” between values parts separate entries of the source, which are not always exact repeats. Equal values may be shown once. Unmarked numbers belong to inactive results. Records with an inconclusive call do not appear. The source made the active and inactive calls. Unless noted, calls come from the whole dose curve; as a rule, active = well fitted curve in the direction sought with a large enough effect; inconclusive = small, poorly fitted or top-dose-only effect, or another doubt; inactive = no such curve, though single readings can be large; an effect the other way counts as inactive or inconclusive.

Sequence of Androgen receptor (Homo sapiens) (P10275 whole entry, looked up): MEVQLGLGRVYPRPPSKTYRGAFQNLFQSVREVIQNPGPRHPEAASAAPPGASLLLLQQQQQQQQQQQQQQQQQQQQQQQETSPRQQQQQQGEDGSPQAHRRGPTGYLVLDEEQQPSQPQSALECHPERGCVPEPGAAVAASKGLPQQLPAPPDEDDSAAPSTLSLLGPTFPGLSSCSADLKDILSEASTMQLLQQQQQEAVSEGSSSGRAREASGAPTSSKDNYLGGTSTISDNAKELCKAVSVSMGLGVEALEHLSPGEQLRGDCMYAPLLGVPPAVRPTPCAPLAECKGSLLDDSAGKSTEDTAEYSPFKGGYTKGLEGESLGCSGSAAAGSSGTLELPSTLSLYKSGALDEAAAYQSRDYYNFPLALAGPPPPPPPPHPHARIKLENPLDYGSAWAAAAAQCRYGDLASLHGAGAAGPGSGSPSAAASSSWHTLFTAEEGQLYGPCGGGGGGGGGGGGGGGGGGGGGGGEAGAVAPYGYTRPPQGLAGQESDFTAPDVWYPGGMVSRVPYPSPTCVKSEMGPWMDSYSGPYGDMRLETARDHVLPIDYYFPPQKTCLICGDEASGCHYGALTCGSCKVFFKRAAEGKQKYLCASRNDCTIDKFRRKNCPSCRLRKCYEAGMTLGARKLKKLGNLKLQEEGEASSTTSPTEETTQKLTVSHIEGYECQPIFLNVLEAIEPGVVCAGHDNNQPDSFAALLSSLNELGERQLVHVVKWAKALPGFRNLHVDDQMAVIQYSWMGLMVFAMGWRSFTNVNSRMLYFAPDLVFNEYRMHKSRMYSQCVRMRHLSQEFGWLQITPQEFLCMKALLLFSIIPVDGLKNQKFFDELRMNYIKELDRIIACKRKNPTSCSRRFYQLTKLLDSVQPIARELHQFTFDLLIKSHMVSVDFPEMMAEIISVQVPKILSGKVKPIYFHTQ
Sequence of Rap guanine nucleotide exchange factor 3 (Homo sapiens) (O95398 whole entry, looked up): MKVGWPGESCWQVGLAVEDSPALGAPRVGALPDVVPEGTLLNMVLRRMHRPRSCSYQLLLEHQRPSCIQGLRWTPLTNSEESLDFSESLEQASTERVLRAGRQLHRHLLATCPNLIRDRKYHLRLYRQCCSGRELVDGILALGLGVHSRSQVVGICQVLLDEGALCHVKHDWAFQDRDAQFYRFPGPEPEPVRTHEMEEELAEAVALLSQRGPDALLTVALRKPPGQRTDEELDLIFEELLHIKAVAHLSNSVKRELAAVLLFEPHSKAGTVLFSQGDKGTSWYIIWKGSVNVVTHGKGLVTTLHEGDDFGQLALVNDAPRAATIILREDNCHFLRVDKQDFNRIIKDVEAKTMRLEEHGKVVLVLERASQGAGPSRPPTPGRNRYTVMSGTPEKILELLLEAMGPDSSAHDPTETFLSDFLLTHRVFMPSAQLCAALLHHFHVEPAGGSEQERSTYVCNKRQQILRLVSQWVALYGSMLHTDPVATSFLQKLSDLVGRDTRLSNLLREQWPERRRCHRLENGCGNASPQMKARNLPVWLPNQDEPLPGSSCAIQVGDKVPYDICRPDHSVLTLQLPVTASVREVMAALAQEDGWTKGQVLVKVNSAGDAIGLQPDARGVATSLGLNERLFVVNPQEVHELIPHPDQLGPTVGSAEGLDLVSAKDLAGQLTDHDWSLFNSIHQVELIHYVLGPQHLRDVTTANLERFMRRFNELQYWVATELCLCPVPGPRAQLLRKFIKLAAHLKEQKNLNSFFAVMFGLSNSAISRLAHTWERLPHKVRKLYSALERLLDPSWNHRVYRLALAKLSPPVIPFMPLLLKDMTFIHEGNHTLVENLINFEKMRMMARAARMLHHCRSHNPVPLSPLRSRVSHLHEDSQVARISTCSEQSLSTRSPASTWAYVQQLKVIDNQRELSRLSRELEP
Sequence of Nuclear receptor subfamily 1 group I member 3 (Homo sapiens) (Q14994 whole entry, looked up): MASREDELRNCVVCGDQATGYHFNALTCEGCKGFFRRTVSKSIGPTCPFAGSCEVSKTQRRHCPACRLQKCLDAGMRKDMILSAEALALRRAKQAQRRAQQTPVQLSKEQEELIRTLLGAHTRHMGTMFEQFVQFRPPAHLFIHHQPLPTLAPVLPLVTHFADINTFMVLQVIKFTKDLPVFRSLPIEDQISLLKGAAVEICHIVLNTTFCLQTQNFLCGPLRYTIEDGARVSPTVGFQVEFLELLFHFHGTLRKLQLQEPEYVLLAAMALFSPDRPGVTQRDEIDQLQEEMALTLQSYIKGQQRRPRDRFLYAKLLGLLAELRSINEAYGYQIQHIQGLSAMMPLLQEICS
Sequence of Cytochrome P450 2C9 (Homo sapiens) (P11712 whole entry, looked up, canonical isoform): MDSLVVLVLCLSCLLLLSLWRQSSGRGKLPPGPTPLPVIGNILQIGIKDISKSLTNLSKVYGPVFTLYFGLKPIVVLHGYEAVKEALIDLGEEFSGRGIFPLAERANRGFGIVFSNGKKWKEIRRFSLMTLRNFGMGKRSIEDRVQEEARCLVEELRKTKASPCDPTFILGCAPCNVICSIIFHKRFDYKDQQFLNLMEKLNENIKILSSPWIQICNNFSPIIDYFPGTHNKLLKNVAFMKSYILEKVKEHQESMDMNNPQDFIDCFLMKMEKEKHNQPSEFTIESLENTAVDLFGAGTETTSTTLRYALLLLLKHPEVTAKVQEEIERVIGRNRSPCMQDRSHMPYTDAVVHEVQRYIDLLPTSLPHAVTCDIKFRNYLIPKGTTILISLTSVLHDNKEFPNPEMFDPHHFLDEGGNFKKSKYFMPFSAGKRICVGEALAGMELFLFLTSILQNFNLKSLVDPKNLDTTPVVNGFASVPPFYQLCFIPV
Sequence of Nuclear receptor subfamily 1 group I member 2 (Homo sapiens) (O75469 whole entry, looked up): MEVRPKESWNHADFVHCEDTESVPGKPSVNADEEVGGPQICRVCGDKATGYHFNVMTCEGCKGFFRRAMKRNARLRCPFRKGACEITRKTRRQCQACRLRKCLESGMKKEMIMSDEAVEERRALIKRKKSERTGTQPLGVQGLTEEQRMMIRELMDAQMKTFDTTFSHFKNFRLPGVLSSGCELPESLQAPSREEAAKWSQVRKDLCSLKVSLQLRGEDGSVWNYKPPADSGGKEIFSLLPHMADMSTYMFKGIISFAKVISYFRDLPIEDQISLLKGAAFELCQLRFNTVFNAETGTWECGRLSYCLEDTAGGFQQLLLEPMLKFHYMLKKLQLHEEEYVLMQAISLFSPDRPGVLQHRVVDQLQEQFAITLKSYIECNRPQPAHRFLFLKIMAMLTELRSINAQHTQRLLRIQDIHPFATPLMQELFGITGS
Sequence of Cytochrome P450 2D6 (Homo sapiens) (P10635 whole entry, looked up): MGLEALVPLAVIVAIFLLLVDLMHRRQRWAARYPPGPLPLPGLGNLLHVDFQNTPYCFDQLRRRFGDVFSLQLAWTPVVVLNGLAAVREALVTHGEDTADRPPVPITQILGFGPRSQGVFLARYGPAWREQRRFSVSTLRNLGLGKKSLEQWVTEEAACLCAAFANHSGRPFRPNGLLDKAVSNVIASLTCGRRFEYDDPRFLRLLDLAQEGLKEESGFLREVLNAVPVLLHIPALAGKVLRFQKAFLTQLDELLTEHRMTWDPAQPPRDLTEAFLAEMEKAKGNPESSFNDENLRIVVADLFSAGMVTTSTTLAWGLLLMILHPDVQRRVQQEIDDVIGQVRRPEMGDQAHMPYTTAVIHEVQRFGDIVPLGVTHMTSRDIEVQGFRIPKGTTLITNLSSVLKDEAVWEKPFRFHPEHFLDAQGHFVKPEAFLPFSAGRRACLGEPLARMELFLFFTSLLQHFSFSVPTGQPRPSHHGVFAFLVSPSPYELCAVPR

As for `C[C@]12CC[C@H](O)CC1=CCC1C2CC[C@]2(C)C(=O)CC[C@@H]12` (stereo not given in full), the Potency entry in experiment [1] was “inactive”.

For the compound `CNCC[C@@H](Oc1ccc(C(F)(F)F)cc1)c1ccccc1`, in experiment [1], the Potency result was “inactive”.

With `O=C1c2ccccc2-c2cccc3cccc1c23`, the Potency result in experiment [2] is “inactive”.

As to `O=C(OC1CCN(CCCl)CC1)C(c1ccccc1)c1ccccc1`, the Potency result in [2] is “inactive”. Further, in [3], the activity change, negative = inhibition is -43.6% [at 30.8 µM].

For `COc1cc2c(cc1O)CC1c3c(cc(O)c(OC)c3-2)CCN1C` (stereo not given), the Potency result in experiment [4] and in experiment [12] was “inactive” in each case. Moreover, the result in [5], in [6], in [7], in experiment [8], in [11] and in experiment [14] was inactive. In addition, the compound was called inactive in experiment [15] and in [16]. The Potency is 11.2 µM (active) in [9] and 10 µM (active) in experiment [10]. Also, the max response in experiment [13] was 0.642%.

Consider `COc1ccc2c(c1O)-c1c(OC)c(OC)cc3c1[C@H](C2)N(C)CC3`, for which the Potency entry in experiment [4], in experiment [10] and in experiment [12] was “inactive” in each case. Further, the result in experiment [5], in [6], in experiment [7], in experiment [8], in experiment [11] and in experiment [14] was inactive. For the same compound, the call in [15] and in experiment [16] was inactive. Moreover, the max response in experiment [13] is 1.18%.

In the case of `O=S1OCC2C(CO1)C1(Cl)C(Cl)=C(Cl)C2(Cl)C1(Cl)Cl` (stereo not given), the activation in experiment [17] is -11.1%. In [18], the Potency result is “inactive”.

For the compound `CCc1cccc(CC)c1N(COC)C(=O)CCl`, in experiment [17], the activation is -10.2% and -10.1%. For the same compound, the Potency in [18] was 44.7 µM (active).

Consider `COc1ccc(NC(=O)N2CCC3(CC2)CCN(C(=O)Oc2ccccc2)CC3)cc1`, for which the activation in experiment [19] is -18.1%.

On to `COc1ccc2c(c1OC)CN1CCc3cc4c(cc3[C@H]1C2)OCO4`, for which the Potency entry in experiment [20] was “inactive”.

In the case of `C[C@@]12CC[C@H]3[C@@H](CC[C@@H]4C[C@H]5S[C@H]5C[C@]43C)[C@H]1CC[C@H]2O`, in experiment [19], the activation was 1.68%.

For `CC(C)c1c(CN(C)[C@@H](C)Cc2ccccc2)n(C)n(-c2ccccc2)c1=O`, the Potency result in experiment [20] was “inactive”.

Regarding `CC(C)[C@@]1(NC(=O)[C@@H]2C[C@H]3c4cccc5[nH]cc(c45)C[C@@H]3N(C)C2)O[C@]2(O)[C@H]3CCCN3C(=O)CN2C1=O`, in [19], the activation is 9.33%.

Regarding `N[C@H]1C[C@H]1c1ccccc1`, the Potency entry in experiment [20] was “inactive”.

The values above are taken from PubChem BioAssay (NCATS).
